The text below walks through data of PubChem BioAssay (Tox21).

Unmarked numbers belong to inactive results. Results filed as inconclusive are left out. Activity calls are given as the source filed them. Unless noted, calls come from the whole dose curve; as a rule, active = well fitted curve in the direction sought with a large enough effect in the repeat runs; inconclusive = weak or mixed curves; inactive = no such curve, though single readings can be large; an effect the other way counts as inactive or inconclusive.

Test [1] addresses Estrogen receptor beta (Homo sapiens) (UniProt Q92731). Nature of the test: qHTS assay to identify small molecule agonists of the estrogen receptor beta (ER-beta) signaling pathway (AID 1259377; active = well fitted activation curve with a large enough effect in the signal ratio in the repeat runs, not every such curve was filed as active; the % refers to the signal ratio; note: potency is the fitted concentration of half-maximal effect). A digest of the protocol:
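A UAS-controlled beta-lactamase reporter in ER-beta-UAS-bla HEK293T cells reports receptor activation. Compounds act for 16 hr at 37C in 2% charcoal-stripped serum, and a FRET substrate is read by fluorescence after 2 hours.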
For orientation: In qHTS, concentration-response curves come from the screen itself.

Test [2] is described as follows: qHTS assay to identify small molecule agonists of the androgen receptor (AR) signaling pathway in the presence of an antagonist - cell viability counter screen (AID 1259379).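 Note: MDA-kb2 human breast cancer cells carrying an MMTV luciferase reporter; series mostly up to about 92 µM; nearly all actives have a fitted effect of over 25% in size.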 An outline of the steps: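 MDA-kb2 viability measured by CellTiter-Fluor fluorescence in the same wells as the luciferase signal; nilutamide 3.0uM final; 15-point compound titration; 16 hr at 37C.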

A short description of test [3]: qHTS assay to identify small molecule agonists of the estrogen receptor beta (ER-beta) signaling pathway - cell viability counter screen (AID 1259380). Note: nearly all actives have a fitted effect of over 30% in size. A digest of the protocol: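 Measured: luminescence from CellTiter-Glo after 30 min at room temperature, added to wells already read for the LiveBLAzer FRET reporter (2 hr substrate); ER-beta-UAS-bla HEK293T cells had 16 hr compound treatment at 37C, 5% CO2.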

Test [4] is described as follows: qHTS assay to identify small molecule antagonists of the estrogen receptor beta (ER-beta) signaling pathway - cell viability counter screen (AID 1259382). Note: series mostly up to about 92 µM; nearly all actives have a fitted effect of over 55% in size. An outline of the steps:
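Readout: luminescence, CellTiter-Glo, same wells as bla assay. System: ER-beta-UAS-bla GripTite HEK293T, 2% charcoal-stripped FBS. Exposure: compounds plus 1nM 17-beta-estradiol, 16 hr, 37C.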

Test [5] addresses Estrogen receptor (Homo sapiens) (UniProt P03372). The test is described as follows: qHTS assay to identify small molecule agonists of the estrogen receptor alpha (ER-alpha) signaling pathway in the presence of an antagonist (AID 1259383; calls by dose curve; note: top concentration of the series differs between compounds; nearly all actives have a fitted effect of over 15% in size). A digest of the protocol: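 Quantitative HTS confirmation: compounds titrated at 15 concentrations onto estrogen-deprived VM7Luc4E2 cells carrying a four-ERE luciferase construct, with ICI-182,780 present at 10.0nM final. Signal is luminescence after 22hr exposure.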

Test [6] is described as follows: qHTS assay to identify small molecule agonists or antagonists of the thyroid stimulating hormone receptor (TSHR) signaling pathway - wild type cell line counter screen (AID 1259384; calls by dose curve). A digest of the protocol:
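Wild-type HEK293 cells were plated 18 h at 37 C/5% CO2, pin-dosed with compound plus Ro20-1724 medium, held 30 min at room temperature, then given cAMP-d2 and anti-cAMP-cryptate; fluorescence was read after 1 h. Fifteen concentrations, triplicate.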

In test [7] the target is Thyrotropin receptor (Homo sapiens) (UniProt P16473). Nature of the test: qHTS assay to identify small molecule antagonists of the thyroid stimulating hormone receptor (TSHR) signaling pathway (AID 1259385; calls by dose curve; note: nearly all actives have a fitted effect of over 20% in size). A digest of the protocol: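 TSHR-HEK293 cells were plated and held 18 h at 37C/5% CO2, then given compound plus Ro20-1724 and stimulated with TSH at 1.5 ng/mL final. After 30 min at room temperature, cAMP was detected with cAMP-d2/anti-cAMP-cryptate (1 h) by fluorescence.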
Thyrotropin receptor (Homo sapiens), sequence (P16473 whole entry, looked up): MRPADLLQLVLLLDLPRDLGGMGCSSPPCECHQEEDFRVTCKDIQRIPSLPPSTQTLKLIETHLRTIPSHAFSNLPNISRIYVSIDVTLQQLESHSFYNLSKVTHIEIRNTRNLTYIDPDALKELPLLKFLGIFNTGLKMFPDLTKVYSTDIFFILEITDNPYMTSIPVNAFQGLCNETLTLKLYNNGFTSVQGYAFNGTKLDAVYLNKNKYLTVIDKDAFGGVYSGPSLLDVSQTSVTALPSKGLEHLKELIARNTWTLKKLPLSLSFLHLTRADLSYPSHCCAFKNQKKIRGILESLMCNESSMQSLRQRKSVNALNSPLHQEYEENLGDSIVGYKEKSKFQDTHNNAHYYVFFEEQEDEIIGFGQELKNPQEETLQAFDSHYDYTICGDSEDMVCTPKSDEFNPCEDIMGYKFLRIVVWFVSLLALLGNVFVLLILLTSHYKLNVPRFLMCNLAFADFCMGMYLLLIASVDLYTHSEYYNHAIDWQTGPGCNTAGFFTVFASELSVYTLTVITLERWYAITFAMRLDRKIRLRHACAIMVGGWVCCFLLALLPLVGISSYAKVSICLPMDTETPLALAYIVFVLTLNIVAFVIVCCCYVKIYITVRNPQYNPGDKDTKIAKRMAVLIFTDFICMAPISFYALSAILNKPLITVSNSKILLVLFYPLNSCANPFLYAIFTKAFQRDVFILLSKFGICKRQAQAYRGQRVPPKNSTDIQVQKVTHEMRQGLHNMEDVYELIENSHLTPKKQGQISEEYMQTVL

Test [8] is described as follows: qHTS assay to identify small molecule agonists of the estrogen receptor alpha (ER-alpha) signaling pathway in the presence of an antagonist - cell viability counter screen (AID 1259386).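 Note: series mostly up to about 92 µM; cells exposed to compounds for 22 h at 37 °C before the viability read; nearly all actives have a fitted effect of over 30% in size.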 A digest of the protocol: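 The test measures whether compounds kill ER-alpha reporter cells (VM7Luc4E2) under antagonist co-treatment (ICI-182,780, 10.0nM). Fluorescence from CellTiter-Fluor is read after a 22hr exposure.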

In test [9] the target is Estrogen receptor beta (Homo sapiens) (UniProt Q92731). Nature of the test: qHTS assay to identify small molecule antagonists of the estrogen receptor beta (ER-beta) signaling pathway (AID 1259378; active = well fitted inhibition curve with a large enough effect in the signal ratio in the repeat runs, not every such curve was filed as active; the % refers to the signal ratio). An outline of the steps: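 ER-beta-UAS-bla HEK293T (GripTite) cells in 2% charcoal-stripped FBS medium were preincubated 6 hr at 37C, dosed with compound, then stimulated with 1 nM E2 (final) for 16 hr; beta-lactamase reporter read by B/G FRET fluorescence after 2 hr substrate loading.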
Estrogen receptor beta (Homo sapiens), sequence (Q92731 whole entry, looked up): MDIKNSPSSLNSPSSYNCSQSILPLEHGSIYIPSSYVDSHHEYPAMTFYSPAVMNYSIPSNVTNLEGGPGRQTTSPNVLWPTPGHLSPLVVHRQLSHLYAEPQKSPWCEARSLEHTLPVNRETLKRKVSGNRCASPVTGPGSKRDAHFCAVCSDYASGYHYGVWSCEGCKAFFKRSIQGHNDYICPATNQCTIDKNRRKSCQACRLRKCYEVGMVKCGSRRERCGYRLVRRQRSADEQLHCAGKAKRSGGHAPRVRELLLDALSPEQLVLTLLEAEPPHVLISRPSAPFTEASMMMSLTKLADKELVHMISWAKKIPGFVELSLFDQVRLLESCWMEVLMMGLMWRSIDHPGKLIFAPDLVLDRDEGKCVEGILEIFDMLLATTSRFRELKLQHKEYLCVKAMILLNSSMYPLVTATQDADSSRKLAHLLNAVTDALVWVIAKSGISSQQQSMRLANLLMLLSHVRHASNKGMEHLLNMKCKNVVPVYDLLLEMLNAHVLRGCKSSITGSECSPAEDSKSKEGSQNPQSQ

For test [10], the target named is Androgen receptor (Homo sapiens) (UniProt P10275). The test is described as follows: qHTS assay to identify small molecule agonists of the androgen receptor (AR) signaling pathway in the presence of an antagonist (AID 1259381; calls by dose curve; note: nearly all actives have a fitted effect of over 15% in size; note: potency is the fitted concentration of half-maximal effect). A digest of the protocol: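 Luminescent ONE-Glo read, 30min at room temperature, follows 16hr compound exposure (15 concentrations) of MDA-kb2 cells at 37C, 0% CO2, with nilutamide added at 3.0uM final.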
Androgen receptor (Homo sapiens), sequence (P10275 whole entry, looked up): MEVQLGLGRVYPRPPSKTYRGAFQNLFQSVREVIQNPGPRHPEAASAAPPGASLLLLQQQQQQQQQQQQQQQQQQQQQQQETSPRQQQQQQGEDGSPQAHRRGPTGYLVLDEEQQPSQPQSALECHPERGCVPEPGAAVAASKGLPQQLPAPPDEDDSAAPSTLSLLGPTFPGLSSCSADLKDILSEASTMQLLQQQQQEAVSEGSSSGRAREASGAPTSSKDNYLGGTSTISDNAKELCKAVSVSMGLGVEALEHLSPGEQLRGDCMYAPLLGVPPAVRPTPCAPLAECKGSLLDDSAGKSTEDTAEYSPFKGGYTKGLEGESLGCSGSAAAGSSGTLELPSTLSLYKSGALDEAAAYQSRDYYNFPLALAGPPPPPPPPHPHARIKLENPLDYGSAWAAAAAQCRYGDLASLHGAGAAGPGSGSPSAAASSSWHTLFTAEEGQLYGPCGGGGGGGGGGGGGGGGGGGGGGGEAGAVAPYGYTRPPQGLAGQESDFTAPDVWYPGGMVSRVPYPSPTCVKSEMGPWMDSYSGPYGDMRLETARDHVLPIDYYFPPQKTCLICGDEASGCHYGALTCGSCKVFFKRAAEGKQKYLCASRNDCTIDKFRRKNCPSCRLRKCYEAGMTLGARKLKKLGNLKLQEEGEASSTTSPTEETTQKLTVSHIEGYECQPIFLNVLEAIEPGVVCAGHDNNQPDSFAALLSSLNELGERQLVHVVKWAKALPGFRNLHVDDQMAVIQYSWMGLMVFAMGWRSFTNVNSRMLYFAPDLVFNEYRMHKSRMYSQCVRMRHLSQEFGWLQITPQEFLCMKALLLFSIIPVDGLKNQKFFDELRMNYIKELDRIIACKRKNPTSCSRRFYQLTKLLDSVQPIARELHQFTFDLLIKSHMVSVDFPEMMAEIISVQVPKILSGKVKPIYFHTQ
% is set by controls: 0 for no effect and ±100 for the full control effect.

Estrogen receptor (Homo sapiens), sequence (P03372 whole entry, looked up): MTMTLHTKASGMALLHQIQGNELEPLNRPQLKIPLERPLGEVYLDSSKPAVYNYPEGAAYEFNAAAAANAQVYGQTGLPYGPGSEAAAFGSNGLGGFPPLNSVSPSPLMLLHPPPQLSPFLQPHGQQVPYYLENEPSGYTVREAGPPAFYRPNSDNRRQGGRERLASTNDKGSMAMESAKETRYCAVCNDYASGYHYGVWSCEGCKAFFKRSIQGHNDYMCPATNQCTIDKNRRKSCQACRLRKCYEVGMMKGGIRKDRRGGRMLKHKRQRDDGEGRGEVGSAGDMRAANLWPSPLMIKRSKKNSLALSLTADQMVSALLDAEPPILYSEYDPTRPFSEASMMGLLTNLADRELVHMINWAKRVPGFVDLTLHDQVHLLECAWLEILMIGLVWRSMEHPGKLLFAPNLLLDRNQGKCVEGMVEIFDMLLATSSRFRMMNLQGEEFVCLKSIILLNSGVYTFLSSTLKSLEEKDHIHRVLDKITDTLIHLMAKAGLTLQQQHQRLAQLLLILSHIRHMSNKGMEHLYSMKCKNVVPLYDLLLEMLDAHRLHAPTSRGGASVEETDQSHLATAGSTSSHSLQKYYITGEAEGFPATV

With `c1ccc2nccnc2c1`, the Potency entry in [1], in [2], in test [3] and in [8] was “inactive” in each case. The call in test [4], in [5], in [6] and in test [7] was inactive.

As for `CC[C@H](C)C(=O)O[C@H]1C[C@H](O)C=C2C=C[C@H](C)[C@H](CC[C@@H](O)C[C@@H](O)CC(=O)O)[C@H]21`, the Potency entry in [1], in test [2], in test [3] and in test [8] was “inactive” each time. Also, the result in test [4] and in test [5] was inactive.

`O=S(=O)(O)c1cc(O)c2ccc(Nc3ccccc3)cc2c1`: the Potency entry in [1] and in test [2] was “inactive” each time. In addition, the compound was called inactive in test [9], in test [4] and in [5].

For `C=CC(OCC)OCC`, the Potency entry in test [1], in [2], in test [3] and in test [8] was “inactive” each time. The call in test [9] and in test [4] was inactive.

As for `CC(=O)Nc1ccc(S(=O)(=O)Cl)cc1`, the Potency entry in test [1], in test [2], in test [3] and in test [8] was “inactive” throughout. Moreover, the compound was classed as inactive in [9] and in test [4].

In the case of `CCn1ccc(NS(=O)(=O)c2ccc(N)cc2)nc1=O`, the Potency result in test [1], in test [2], in test [3] and in test [8] was “inactive” throughout. In addition, the compound was classed as inactive in [4], in test [5] and in [6].

For `O=C(/N=N/C(=O)OCc1ccccc1)OCc1ccccc1`, the Potency entry in [1], in test [2] and in test [8] was “inactive” each time. Besides, the call in [9], in test [4], in [5] and in [7] was inactive.

`O=C(OCC(COC(=O)c1cccnc1)(COC(=O)c1cccnc1)COC(=O)c1cccnc1)c1cccnc1`: the Potency entry in [1], in test [2], in [3], in [10] and in [8] was “inactive” each time. Also, the call in [4], in test [5] and in [6] was inactive.

Take `COc1cc(NS(=O)(=O)c2ccc(N)cc2)nc(OC)n1`: the Potency result in test [1], in [2], in test [3], in [10] and in test [8] was “inactive” throughout. The outcome in test [4] and in test [5] was inactive.

For the compound `CCOc1cc([N+](=O)[O-])c(OCC)cc1N1CCOCC1`, the Potency entry in test [1] and in test [3] was “inactive” each time. Also, the call in test [4], in [5], in test [6] and in test [7] was inactive.

`BrCc1cccc(Oc2ccccc2)c1`: the call in test [9], in test [4] and in test [6] was inactive. In addition, the Potency entry in test [2], in [3], in test [10] and in test [8] was “inactive” throughout.

In the case of `OCCC(F)(F)C(F)(F)C(F)(F)C(F)(F)C(F)(F)C(F)(F)C(F)(F)C(F)(F)F`, the Potency entry in test [1], in [2], in test [3], in test [10] and in test [8] was “inactive” each time. Moreover, the compound was called inactive in [4] and in test [5].

With `COC(=O)c1ccccc1C(=O)c1ccc(OCCN2CCCCC2)cc1`, the Potency result in test [1], in [2] and in test [8] was “inactive” in each case. For the same compound, the result in test [9], in test [4], in [5], in [6] and in [7] was inactive.

For `COc1cc(N)ccc1C`, the Potency result in [1], in [2], in [3] and in test [8] was “inactive” each time. The result in test [4] and in test [6] was inactive.

As to `C#CC(C)N(C)C(=O)Nc1ccc(Cl)cc1` (stereo unspecified), the Potency entry in [1], in test [2], in test [10] and in [8] was “inactive” throughout. The result in [9] and in test [4] was inactive.

As to `NCCS`, the Potency result in test [1], in test [2], in test [3] and in [8] was “inactive” throughout. The compound was classed as inactive in test [9] and in [4].

With `NC(CO)C(=O)NNCc1ccc(O)c(O)c1O` (stereo unspecified), the Potency entry in test [2] and in test [3] was “inactive” in each case. Further, the Potency in [10] is 13.3 µM (active). Besides, the outcome in test [4], in test [5] and in test [6] was inactive.

On to `CC(C)C[C@H](NC(=O)CNC(=O)[C@H](Cc1ccc(O)cc1)NC(=O)[C@H](CO)NC(=O)[C@H](Cc1c[nH]c2ccccc12)NC(=O)[C@H](Cc1cnc[nH]1)NC(=O)[C@@H]1CCC(=O)N1)C(=O)N[C@@H](CCCN=C(N)N)C(=O)N1CCC[C@H]1C(=O)NCC(N)=O` (stereo in doubt), for which the Potency entry in test [1], in test [2] and in [8] was “inactive” throughout. Besides, the compound was classed as inactive in test [9] and in test [4].

On to `CCCCNC1CC(C)(C)NC(C)(C)C1`, for which the Potency result in [1], in [3] and in test [8] was “inactive” throughout. Moreover, the compound was classed as inactive in test [9], in test [4], in test [5], in [6] and in test [7].

With `CCCCCCOc1ccccc1C(N)=O`, the Potency result in [1], in test [3] and in test [8] was “inactive” throughout. In addition, the outcome in [9], in test [4], in test [5], in test [6] and in test [7] was inactive.

Regarding `Oc1ccccc1-c1nnco1`, the Potency entry in test [1], in [2], in test [3], in [10] and in [8] was “inactive” in each case. The compound was classed as inactive in [4], in test [5] and in test [7].

`O=S(=O)(O)CCN1CCN(CCO)CC1`: the Potency result in test [1], in test [2], in test [3] and in [8] was “inactive” throughout. The compound was classed as inactive in test [9] and in test [4].

Take `Cc1ccccc1C(=O)Nc1ccc(C(=O)N2CCCC(N(C)C)c3ccccc32)cc1` (stereo unspecified): the Potency result in test [1], in test [2] and in [8] was “inactive” throughout. Besides, the outcome in test [9], in test [4], in test [5] and in [6] was inactive.

Regarding `CCCCCOC(=O)CCC`, the Potency result in test [1], in [2], in test [3] and in test [8] was “inactive” throughout. Besides, the call in test [4] and in [6] was inactive.

For the compound `CC(C)c1ccc2cc(C(C)C)ccc2c1`, the Potency result in [1], in [2], in test [3], in test [10] and in test [8] was “inactive” throughout. Also, the call in test [4], in test [5] and in test [7] was inactive.

As for `Cc1[nH]cnc1-c1ccc(Cl)cc1`, the Potency result in test [2], in test [3], in test [10] and in test [8] was “inactive” each time. Besides, the outcome in test [4], in test [5], in test [6] and in test [7] was inactive.

Consider `COc1cc2c(cc1OC)[C@@H]1CC(=O)[C@@H](CC(C)C)CN1CC2`, for which the Potency entry in [1], in test [2], in test [3] and in [8] was “inactive” throughout. In addition, the call in [4], in test [5], in test [6] and in [7] was inactive.

For `CCCN1C[C@H](CSC)C[C@@H]2c3cccc4[nH]cc(c34)C[C@H]21`, the Potency entry in [1], in test [2] and in test [8] was “inactive” each time. The compound was classed as inactive in [4], in test [5], in [6] and in test [7].

Regarding `O=S(O)(O)=S`, in test [9], the activity, negative = inhibition was 6.44% [at 8.39 µM]. Moreover, the activity change, negative = cytotoxicity in [2] was 1.18% [at 8.39 µM]; in test [3], -9.09% [at 8.39 µM]; in test [4] it was 4.48% [at 8.39 µM]; in test [8], 1.38% [at 8.39 µM]. Moreover, the activation in [5] was 0.31% [at 8.39 µM]. Also, the cAMP activity change in [6] was 0.958% [at 8.39 µM]. Moreover, in [7], the activity change, negative = inhibition was 2.15% [at 8.39 µM].

In the case of `Cc1cccc2nccnc12`, the Potency entry in [1], in [2], in test [3] and in test [8] was “inactive” throughout. The compound was classed as inactive in [4], in test [5], in test [6] and in test [7].

As for `O=C(c1ccc(O)cc1)c1ccc(O)c(O)c1O`, in test [1], the Potency was 15.4 µM (active). In addition, the Potency entry in test [3] was “inactive”. Besides, the outcome in [4] was inactive.

Turning to `CC1=C(C(=O)O)N2C(=O)[C@@H](NC(=O)[C@H](N)c3ccc(O)cc3)[C@H]2SC1`, the Potency entry in test [1], in test [2] and in test [8] was “inactive” in each case. In addition, the result in test [9], in [4] and in [6] was inactive.
